Measurements taken from PubChem BioAssay (Tox21).
Inconclusive results are not listed. Calls of active or inactive are those of the source. Unless noted, the call rests on the fitted dose curve; in most records, active means well fitted curve in the direction sought with a large enough effect in the repeat runs; inconclusive means weak or mixed curves; inactive means no such curve, though single readings can be large; an effect the other way counts as inactive or inconclusive.

What was measured:
[1] = target: Peroxisome proliferator-activated receptor delta (Homo sapiens) (UniProt Q03181); experiment: qHTS assay to identify small molecule agonists of the peroxisome proliferator-activated receptor delta (PPARd) signaling pathway (AID 743212; calls by dose curve;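 further: HEK293H cells with PPARd UAS beta-lactamase reporter GeneBLAzer system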)
Sequence of Peroxisome proliferator-activated receptor delta (Homo sapiens) (Q03181 whole entry, looked up): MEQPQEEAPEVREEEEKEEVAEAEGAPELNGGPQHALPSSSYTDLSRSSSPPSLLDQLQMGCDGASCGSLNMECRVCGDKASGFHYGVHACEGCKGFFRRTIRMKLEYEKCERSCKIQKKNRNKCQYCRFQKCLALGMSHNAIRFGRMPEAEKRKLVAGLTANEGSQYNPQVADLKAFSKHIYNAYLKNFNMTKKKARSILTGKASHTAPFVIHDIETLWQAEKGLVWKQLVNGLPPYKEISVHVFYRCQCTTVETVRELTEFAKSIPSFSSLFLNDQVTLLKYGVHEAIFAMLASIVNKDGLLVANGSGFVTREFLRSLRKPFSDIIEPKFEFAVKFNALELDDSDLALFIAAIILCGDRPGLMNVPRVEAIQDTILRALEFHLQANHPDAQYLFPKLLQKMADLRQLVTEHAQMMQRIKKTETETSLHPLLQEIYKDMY
How it was run: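 Beta-lactamase reporter read by fluorescence (LiveBLAzer B/G FRET, 2 h, room temperature). Test agents, in DMSO, incubated at 37 C with PPARd-bla HEK293H cells.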

[2] = qHTS assay to identify small molecule antagonists of the peroxisome proliferator-activated receptor delta (PPARd) signaling pathway - cell viability counter screen (AID 743213); further: nearly all actives have a fitted effect of over 50% in size
How it was run: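 Cytotoxicity counter screen: CellTiter-Glo luminescence read 30 min after addition, in the same wells as the reporter assay. There, PPARd UAS-bla HEK293H cells (3000/well) were treated 17 h at 37 C with compound and 300 nM L165041.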

[3] = target: Peroxisome proliferator-activated receptor delta (Homo sapiens) (UniProt Q03181); experiment: qHTS assay to identify small molecule antagonists of the peroxisome proliferator-activated receptor delta (PPARd) signaling pathway (AID 743215; active means well fitted inhibition curve with a large enough effect in the signal ratio in the repeat runs, not every such curve was filed as active; the % refers to the signal ratio;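 further: cells stimulated with agonist L165041 at 300 nM final during compound exposure; series mostly up to about 62 µM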)
How it was run: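 Agonist L165041 (300 nM final) added with compound to PPARd-bla HEK293H UAS-bla reporter cells; 17 h incubation at 37 C. Read-out: LiveBLAzer FRET substrate, 2 h at room temperature, fluorescence intensity.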

[4] = target: Bile acid receptor (Homo sapiens) (UniProt Q96RI1); experiment: qHTS assay to identify small molecule antagonists of the farnesoid-X-receptor (FXR) signaling pathway (AID 743217; active means well fitted inhibition curve with a large enough effect in the signal ratio in the repeat runs, not every such curve was filed as active; the % refers to the signal ratio)
Sequence of Bile acid receptor (Homo sapiens) (Q96RI1 whole entry, looked up): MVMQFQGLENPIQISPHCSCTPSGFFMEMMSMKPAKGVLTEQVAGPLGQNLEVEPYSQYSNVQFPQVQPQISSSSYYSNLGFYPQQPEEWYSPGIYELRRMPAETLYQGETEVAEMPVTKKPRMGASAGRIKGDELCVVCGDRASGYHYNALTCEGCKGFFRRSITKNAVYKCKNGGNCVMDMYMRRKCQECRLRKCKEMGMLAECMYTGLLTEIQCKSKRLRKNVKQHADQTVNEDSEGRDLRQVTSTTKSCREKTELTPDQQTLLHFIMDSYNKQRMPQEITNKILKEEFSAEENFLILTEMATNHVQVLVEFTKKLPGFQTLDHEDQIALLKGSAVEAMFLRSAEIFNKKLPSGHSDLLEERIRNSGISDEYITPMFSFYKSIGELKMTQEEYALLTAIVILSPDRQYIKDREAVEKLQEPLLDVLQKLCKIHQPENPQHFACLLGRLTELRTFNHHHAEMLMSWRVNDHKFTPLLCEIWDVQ
How it was run: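 Antagonist mode: chenodeoxycholic acid at 50 uM final stimulates a UAS-driven beta-lactamase reporter in HEK 293T FXR-bla cells during 16 h, 37C compound exposure. Read-out is FRET substrate fluorescence after 2 h at room temperature.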

[5] = qHTS assay to identify small molecule agonists of the farnesoid-X-receptor (FXR) signaling pathway - cell viability counter screen (AID 743218); further: nearly all actives have a fitted effect of over 45% in size
How it was run: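 Viability counter screen in the same wells: CellTiter-Glo luminescence, 30 min room-temperature incubation, measured after the beta-lactamase read. Cells were GeneBLAzer FXR-UAS-bla HEK 293T, compound-treated 16 h at 37C.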

[6] = target: Bile acid receptor (Homo sapiens) (UniProt Q96RI1); experiment: qHTS assay to identify small molecule agonists of the farnesoid-X-receptor (FXR) signaling pathway (AID 743220; active means well fitted activation curve with a large enough effect in the signal ratio in the repeat runs, not every such curve was filed as active; the % refers to the signal ratio)
How it was run: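 FXR-UAS-bla HEK 293T cells carrying a UAS-driven beta-lactamase reporter were plated for 5 h at 37C/5% CO2, then exposed to DMSO-dissolved Tox21 10K compounds for 16 h at 37C. A LiveBLAzer B/G FRET substrate was loaded for 2 h at room temperature before fluorescence reading.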

[7] = qHTS assay to identify small molecule antagonists of the farnesoid-X-receptor (FXR) signaling pathway - cell viability counter screen (AID 743221; active means well fitted cell-killing curve with a large enough effect in the repeat runs, not every such curve was filed as active; further: nearly all actives have a fitted effect of over 50% in size)
How it was run: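 Here viability was scored by luminescence after CellTiter-Glo addition to wells already read for beta-lactamase. Prior treatment: compound plus CDCA (50 uM final), 16 h, 37 C, HEK 293T FXR-bla cells.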

[8] = target: Vitamin D3 receptor (Homo sapiens) (UniProt P11473); experiment: qHTS assay to identify small molecule agonists of the vitamin D receptor (VDR) signaling pathway (AID 743222; calls by dose curve)
Sequence of Vitamin D3 receptor (Homo sapiens) (P11473 whole entry, looked up): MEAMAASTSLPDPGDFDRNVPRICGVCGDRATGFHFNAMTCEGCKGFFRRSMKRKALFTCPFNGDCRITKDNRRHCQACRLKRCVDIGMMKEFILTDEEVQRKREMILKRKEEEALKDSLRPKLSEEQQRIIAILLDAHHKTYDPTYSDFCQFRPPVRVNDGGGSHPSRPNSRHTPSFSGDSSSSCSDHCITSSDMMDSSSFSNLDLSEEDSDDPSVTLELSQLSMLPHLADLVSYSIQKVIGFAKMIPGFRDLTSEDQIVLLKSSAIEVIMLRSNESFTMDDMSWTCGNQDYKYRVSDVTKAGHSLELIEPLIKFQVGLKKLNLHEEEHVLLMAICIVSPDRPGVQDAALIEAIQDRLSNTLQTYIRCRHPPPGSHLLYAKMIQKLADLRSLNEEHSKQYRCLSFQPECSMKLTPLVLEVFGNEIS
How it was run: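 Agonist mode, beta-lactamase reporter: fluorescence from LiveBLAzer B/G FRET substrate (2 h, room temperature) read after 16 h compound treatment at 37 C of VDR-bla cells, which were pre-incubated 4 h after seeding.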

[9] = target: Vitamin D3 receptor (Homo sapiens) (UniProt P11473); experiment: qHTS assay to identify small molecule antagonists of the vitamin D receptor (VDR) signaling pathway (AID 743223; active means well fitted inhibition curve with a large enough effect in the signal ratio in the repeat runs, not every such curve was filed as active; the % refers to the signal ratio)
How it was run: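 Inhibition of agonist-driven VDR signalling is scored in VDR-bla cells: 3 nM final 1alpha,25-dihydroxyvitamin D3 plus compound, 16 h at 37C, then beta-lactamase detection by FRET substrate fluorescence after 2 h.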

[10] = qHTS assay to identify small molecule agonists of the vitamin D receptor (VDR) signaling pathway - cell viability counter screen (AID 743224); further: series mostly up to about 63 µM; nearly all actives have a fitted effect of over 50% in size
How it was run: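 Counter screen run in the same wells as the VDR-bla reporter assay: CellTiter-Glo luminescence, 30 min at room temperature, after 16 h compound treatment at 37C of cells pre-plated for 4 h.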

[11] = qHTS assay to identify small molecule agonists of the NFkB signaling pathway - cell viability counter screen (AID 1159515; calls by dose curve; further: series mostly up to about 61 µM; nearly all actives have a fitted effect of over 55% in size)
How it was run: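 Read by CellTiter-Glo luminescence (30 min, room temperature) in the wells also used for the beta-lactamase FRET read. ME-180 NFkB-bla cells at 2,000 per well were plated overnight, then exposed to compound for 5 hr at 37 C.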

[12] = qHTS assay to identify small molecule agonists of the endoplasmic reticulum stress response signaling pathway (AID 1159516; active means well fitted activation curve with a large enough effect in the signal ratio in the repeat runs, not every such curve was filed as active; the % refers to the signal ratio)
How it was run: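 Ratiometric FRET readout (405 nm excitation; 460 and 530 nm emission) of a beta-lactamase gene driven by the ER stress response element, after 2 hr substrate loading. HeLa ESRE-bla cells were seeded overnight and treated with compounds for only 5 hr at 37 C.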

[13] = qHTS assay to identify small molecule antagonists of the retinoid-related orphan receptor gamma (ROR-gamma) signaling pathway - cell viability counter screen (AID 1159520); further: nearly all actives have a fitted effect of over 50% in size
How it was run: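 Tet-on ROR gamma CHO cells (1,000/well) were plated 4 hr, given compounds in DMSO for 2 hr at 37 C, then induced with 1 uM final doxycycline for 16 hr. Viability was read as ATP by CellTiter-Glo luminescence after 30 min.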

[14] = target: Nuclear receptor ROR-gamma (Homo sapiens) (UniProt P51449); experiment: qHTS assay to identify small molecule antagonists of the retinoid-related orphan receptor gamma (ROR-gamma) signaling pathway (AID 1159521)
How it was run: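 Test compounds were applied to Tet-on RORγ CHO cells 2 h ahead of doxycycline hyclate (1 uM final). Luciferase reporter activity was quantified by luminescence after 16 h at 37 C and 5% CO2.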

[15] = qHTS assay to identify small molecule agonists of the AP-1 signaling pathway - cell viability counter screen (AID 1159525; calls by dose curve; further: nearly all actives have a fitted effect of over 55% in size)
How it was run: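 Each titration point was normalised to DMSO and tetra n-octyl ammonium bromide controls. The read was Cell Titer Glo luminescence after 30 min at RT, following 5 h compound exposure of ME-180 AP-1-bla cells at 37 °C.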

[16] = qHTS assay to identify small molecule agonists of the AP-1 signaling pathway (AID 1159526; calls by dose curve)
[17] = target: Retinoic acid receptor RXR-alpha (Homo sapiens) (UniProt P19793); experiment: qHTS assay to identify small molecule agonists of the RXR signaling pathway (AID 1159527; calls by dose curve; further: nearly all actives have a fitted effect of over 35% in size)
Sequence of Retinoic acid receptor RXR-alpha (Homo sapiens) (P19793 whole entry, looked up): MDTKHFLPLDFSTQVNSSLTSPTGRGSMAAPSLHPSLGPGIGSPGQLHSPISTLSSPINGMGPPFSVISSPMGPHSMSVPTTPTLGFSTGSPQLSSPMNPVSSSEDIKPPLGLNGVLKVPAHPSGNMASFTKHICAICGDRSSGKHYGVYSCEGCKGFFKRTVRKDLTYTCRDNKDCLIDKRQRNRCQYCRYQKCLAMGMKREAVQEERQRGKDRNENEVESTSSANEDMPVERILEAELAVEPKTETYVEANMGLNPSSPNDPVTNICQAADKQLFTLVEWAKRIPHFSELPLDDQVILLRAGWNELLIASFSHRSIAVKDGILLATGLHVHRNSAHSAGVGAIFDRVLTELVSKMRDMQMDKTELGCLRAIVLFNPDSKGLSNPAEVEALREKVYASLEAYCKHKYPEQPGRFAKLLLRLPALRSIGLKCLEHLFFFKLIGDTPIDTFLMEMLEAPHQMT
How it was run: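 Using 9-cis retinoic acid as the reference agonist, chemicals were tested in HEK 293T cells […] for 16 hr; substrate loading lasted 2 hr at room temperature.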

[18] = qHTS assay to identify small molecule agonists of the peroxisome proliferator-activated receptor delta (PPARd) signaling pathway - cell viability counter screen (AID 743211); further: nearly all actives have a fitted effect of over 55% in size
How it was run: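 In the same wells used for beta-lactamase reporter measurement, cytotoxicity is scored by CellTiter-Glo. HEK293H PPARd-bla cells receive compound for 17 h at 37C following a 5 h settling period.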

[19] = qHTS assay to identify small molecule antagonists of the vitamin D receptor (VDR) signaling pathway - cell viability counter screen (AID 743225); further: nearly all actives have a fitted effect of over 50% in size
How it was run: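 Compounds were pinned onto VDR-bla HEK 293T cells together with 1-alpha,25-dihydroxyvitamin D3 at 3 nM final. After 16 h at 37C and 5% CO2 plus the reporter readout, cell viability was measured by CellTiter-Glo luminescence (30 min, room temperature).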

[20] = qHTS assay to identify small molecule agonists of the endoplasmic reticulum stress response signaling pathway - cell viability counter screen (AID 1159517; calls by dose curve)
How it was run: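 Cytotoxicity of test compounds toward ESRE-bla HeLa cells was assessed after 5 hr exposure. The luminescent CellTiter-Glo signal was measured 30 min after reagent addition.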

Measured: Potency

CC[N+]1(CCOC(=O)C(O)(c2ccccc2)c2ccccc2)CCCCC1
not listed: [18] | [19] | [20]
inactive: all other assays above

CC(C)OC(=O)Cc1ccccc1
not listed: [1] | [3] | [4] | [6] | [11] | [20]
inactive: all other assays above

C=C(C)C(=O)OCCCCOC(=O)C(=C)C
not listed: [3] | [4] | [6] | [9] | [11] | [19] | [20]
inactive: all other assays above

C=CC(=O)OCC
not listed: [2] | [7] | [8] | [9] | [11]
inactive: all other assays above

CCC1(C2=NCCN2)Cc2ccccc2O1 (configuration not stated)
not listed: [1] | [3] | [4] | [6] | [8] | [11] | [14] | [15]
inactive: all other assays above

COc1ccc(C(O)(c2cncnc2)C2CC2)cc1 (configuration not stated)
not listed: [1] | [3] | [9] | [11] | [19]
inactive: all other assays above

CC1(C)CC(=O)CC(C)(C)N1[O]
not listed: [11] | [18]
inactive: all other assays above

C1CS1
not listed: [4] | [6] | [7] | [8] | [9] | [11] | [20]
inactive: all other assays above
